697 NFkB inh: inhibitors of the PMA/ionomycin-induced NF-kB reporter in 697 B cells; 697 B-cell NF-kB luciferase reporter, 16 h; inhibition, % at 4 µM; actives 0.33% (n = 330,000); AID 435022; in the data active = inhibition above about 35%
Jurkat NFkB inh: inhibitors of the PMA/ionomycin-induced NF-kB reporter in Jurkat cells | actives 0.53% (n = 330,000) | AID 435003 | PMA/ionomycin-induced NF-kB luciferase reporter, luminescence | inhibition, % at 4 µM; in the data active = inhibition above about 50%
SMARCA2 act: activators of SMARCA2 function; MG213 cells, MMTV-luciferase reporter, dexamethasone, overnight; activation, % at 9.1 µM; actives 1% (n = 370,000); AID 652017; in the data active = activation above about 7.8%
esBAF inh: inhibitors of esBAF chromatin remodeling in mouse ES cells. reporter increase, % at 12.5 µM. actives 2% (n = 350,000). Bmi1-luciferase knock-in reporter, 24 h; 100% = twice the neutral-well signal; in the data active = activation above about 40%; inconclusive = no clear call, values can overlap the other calls;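 also: a rise in the Bmi1 reporter signal indicates esBAF inhibition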
Gli-Sufu antag: Gli-Sufu pathway antagonism; inhibition, % at 5 µM; Sufu-KO-LIGHT fibroblasts, Gli luciferase reporter luminescence; AID 588413; actives 0.74% (n = 340,000);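 active = inhibition above about 55%, limit read from the data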
esBAF Ring1 qPCR: confirmation of esBAF inhibitors: Ring1 de-repression in mouse ESCs | fold change at 33 µM | 550 tested, under 10 active | mouse ESC E14, Ring1 mRNA RT-qPCR fold change | shares compounds with esBAF inh;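 active = Ring1 gene expression raised more than 2-fold over untreated cells in both replicates at either tested dose; inconclusive = only one replicate above 2-fold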;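 also: Ring1 transcript normalised to actin housekeeping signal by TaqMan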
Fgf4 repress: represses Fgf4 in mouse ESCs, confirming esBAF inhibition. shares compounds with esBAF inh. actives 4% (n = 550). mouse ESC E14, Fgf4 mRNA qPCR fold change; stronger effect = lower value. Fgf4 expression fold change at 33 µM;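 active = Fgf4 expression under 0.8 fold of control in both repeat measurements at one or both tested doses; inconclusive = under 0.8 fold in just a single repeat measurement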;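 also: Fgf4 transcript normalised to actin in duplex TaqMan qPCR; cells exposed to compound for 24 h before lysis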
Bmi1 derepress: de-represses Bmi1 in mouse ESCs, confirming esBAF inhibition | AID 743180 | 550 tested, under 10 active | mouse ESE14 ES cells, Bmi1 mRNA qPCR fold; stronger effect = higher value | fold change at 33 µM | shares compounds with esBAF inh;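 active = Bmi1 expression fold change above 6 at either tested concentration, seen in replicate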;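 also: higher fold means more Bmi1 de-repression and stronger esBAF inhibition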
A549 cytotox: kills or reduces viability of A549 cells; shares compounds with esBAF inh; A549 cytotoxicity, plate reader; cell viability change % (negative = cytotoxic), % at 25 µM, hits read low; 550 tested, under 10 active; call rule not given here
HepG2 cytotox SP: cytotoxicity in HepG2 cells | activity change, negative = inhibition, % at 25 µM | plate reader; stronger effect = lower value | AID 743189 | shares compounds with esBAF inh | actives 4% (n = 550); in the data active = activity change below about -50%
HEK293 cytotox SP: HEK293 cell cytotoxicity at single point; AID 743190; activity change, negative = inhibition, % at 25 µM, hits read low; actives 3% (n = 550); shares compounds with esBAF inh; plate reader; in the data active = activity change below about -38%, passing the limit was not always enough
A number is an active result; – = inactive; ? = inconclusive; · = not tested or not shown. Most compounds without a hit are left out; they make up all but 3.3% or so of the library.

SMILES | 697 NFkB inh | Jurkat NFkB inh | SMARCA2 act | esBAF inh | Gli-Sufu antag | esBAF Ring1 qPCR | Fgf4 repress | Bmi1 derepress | A549 cytotox | HepG2 cytotox SP | HEK293 cytotox SP
C[C@@H]1CN([C@H](C)CO)C(=O)c2cc(NC(=O)CCC(F)(F)F)ccc2O[C@@H](C)CCCCO[C@H]1CN(C)C(=O)Nc1ccc(C(F)(F)F)cc1 | · | · | · | – | · | · | · | · | · | · | ·
COc1ccc(-n2nc(C(=O)NCC(=O)N3CCN(c4ccccc4)CC3)c3ccccc3c2=O)c(OC)c1 | – | – | – | – | – | – | – | – | – | – | –
Cc1ccc(OCc2cnc(Cl)s2)c(C)c1 | – | – | – | 84 | – | – | – | – | – | – | –
C[C@@H]1CN([C@H](C)CO)C(=O)c2cc(NS(=O)(=O)c3ccccc3)ccc2O[C@@H](C)CCCCO[C@H]1CN(C)C(=O)NC1CCCCC1 | · | · | · | – | · | · | · | · | · | · | ·
Cc1noc(C)c1NC(=O)N(C)C[C@@H]1Oc2ccc(NS(=O)(=O)c3ccc(F)cc3)cc2CC(=O)N([C@H](C)CO)C[C@H]1C | · | · | · | – | · | · | · | · | · | · | ·
CN(C(=O)Nc1ccccc1)C1CCCCC1 | – | – | – | – | – | · | · | · | · | · | ·
O=C(Cc1c(O)c2ccccc2oc1=O)c1ccc(F)cc1 | – | – | – | 69 | – | – | – | – | – | – | –
Cc1ccc(Nc2nc(-c3cccnc3)cs2)cc1Cl | – | – | – | 62.7 | – | – | 0.74 | – | – | – | –
Clc1ccc(-c2csc(N3CCSCC3)n2)cc1 | – | – | – | 76 | – | – | – | – | – | – | –
O=C(Nc1ccc2ccccc2c1)c1cccc2ccccc12 | · | · | – | 77 | – | – | – | – | – | – | –
CCc1cc(=O)n2c([nH]c3ccccc32)c1C#N | – | – | – | – | – | · | · | · | · | · | ·
COc1cccc(NC(=O)C(=O)NCC2CCCN2S(=O)(=O)c2cccs2)c1 (configuration not stated) | · | · | – | 62 | · | – | – | – | – | – | –
CCOC(=O)/C(C#N)=C/c1cc(C)n(-c2ccc(C)cc2)c1C | – | – | – | – | – | · | · | · | · | · | ·
Cc1ccc(OCn2c(=O)sc3ccccc32)cc1 | – | – | · | 66 | – | – | – | – | – | – | –
Cc1cccc(Oc2ccc(Cl)cc2N)c1 | – | – | – | 72.0 | – | – | – | – | – | – | –
COc1ccccc1C(=O)Nc1sc2c(c1C#N)CCC2 | – | – | · | 59 | – | – | – | – | – | – | –
CN(CCc1ccccn1)C(=O)CCc1nnc(CCCc2ccccc2)o1 | – | – | – | 110 | – | – | – | – | – | – | –
COc1ccc(NC(=O)N(C)C[C@H]2OCCCC[C@H](C)Oc3ccc(NC(=O)Nc4cccc5ccccc45)cc3C(=O)N([C@H](C)CO)C[C@@H]2C)cc1 | · | · | · | – | · | · | · | · | · | · | ·
Cc1ccc(-c2nn3c(-c4ccccc4)nnc3o2)cc1 | · | · | – | · | · | · | · | · | · | · | ·
CN(Cc1cccnc1)C(=O)c1cc(COc2ccc3c(c2)CCCC3)on1 | – | – | – | 86 | – | – | – | – | – | – | –
C[C@H](NC(=O)C[C@@H]1C[C@@H]2c3cc(NC(=O)CC4CC4)ccc3O[C@@H]2[C@@H](CO)O1)c1ccccc1 | · | · | · | – | · | · | · | · | · | · | ·
Nc1cc2c3ccccc3ccc2c2ccccc12 | · | · | – | 79.0 | – | 0.641 | 0.475 | 37.1 | – | – | -118.9
O=C(c1ccccc1)c1ccc2ccccc2c1 | · | · | – | 74.7 | – | – | – | – | – | – | –
O=C(C[C@H]1C[C@H]2c3cc(NS(=O)(=O)c4ccc(F)cc4)ccc3O[C@H]2[C@H](CO)O1)NCc1ccccc1F | · | · | · | – | · | · | · | · | · | · | ·
Clc1ccc(CSc2ccc(-c3ccccn3)nn2)cc1 | – | – | – | – | – | · | · | · | · | · | ·
SMILES | 697 NFkB inh | Jurkat NFkB inh | SMARCA2 act | esBAF inh | Gli-Sufu antag | esBAF Ring1 qPCR | Fgf4 repress | Bmi1 derepress | A549 cytotox | HepG2 cytotox SP | HEK293 cytotox SP
O=C(Nc1nc2c(s1)CCc1ccccc1-2)c1cccs1 | – | – | – | 71 | – | – | ? | – | – | – | –
O=C1C(=C2CCc3ccccc32)Cc2ccccc21 | · | · | – | 71 | – | – | – | – | – | – | –
N=c1c2c(n(Cc3ccc([N+](=O)[O-])cc3)c3c1CCC3)CCCC2 | – | – | – | · | – | · | · | · | · | · | ·
C[C@H](CO)N1C[C@H](C)[C@@H](CN(C)S(=O)(=O)c2ccc(Cl)cc2)OCCCC[C@H](C)Oc2ccc(NS(=O)(=O)c3cccs3)cc2C1=O | · | · | · | – | · | · | · | · | · | · | ·
COc1ccc(OCc2cc(C(=O)N[C@H]3CCCCNC3=O)no2)c(Cl)c1 | – | – | – | · | – | · | · | · | · | · | ·
CCc1nc(SCc2ccc(Br)cc2)n[nH]1 | – | – | – | 47 | – | – | – | – | – | – | –
CCCC#Cc1ccc2c(c1)O[C@H](CN(C)Cc1ccccc1)[C@H](C)CN([C@H](C)CO)S2(=O)=O | · | · | · | – | · | · | · | · | · | · | ·
COc1cccc(-c2cn(CC[C@@H]3CC[C@H](NC(=O)CN(C)C)[C@H](CO)O3)nn2)c1 | · | · | · | – | · | · | · | · | · | · | ·
FC(F)Oc1ccccc1/C=N/Nc1nc2ccccc2o1 | – | – | – | 59 | – | – | – | – | – | – | –
COCC(C)NC(=O)c1cc2cccc([N+](=O)[O-])c2[nH]1 (configuration not stated) | – | – | – | · | – | · | · | · | · | · | ·
C[C@@H]1CN([C@H](C)CO)C(=O)c2cc(C3=CCCC3)cnc2O[C@@H]1CN(C)C(=O)NC1CCCC1 | · | · | · | – | · | · | · | · | · | · | ·
Cc1noc(C)c1NC(=O)N(C)C[C@@H]1Oc2ccc(NC(=O)C3CCCCC3)cc2C(=O)N([C@H](C)CO)C[C@@H]1C | · | · | · | – | · | · | · | · | · | · | ·
COc1ccc(NC(=O)N(C)C[C@H]2Oc3ccc(NC(=O)Cc4ccccc4)cc3CC(=O)N([C@@H](C)CO)C[C@@H]2C)cc1 | · | · | · | – | · | · | · | · | · | · | ·
O=C1c2ccccc2C2N1CCCN2C(=O)c1sc2ccccc2c1Cl (configuration not stated) | · | · | – | 64 | · | – | – | – | – | – | –
CC(C)Cc1cc(C(=O)Nc2ccc(Br)cc2)no1 | – | – | – | 69 | – | – | – | – | – | – | –
Cn1c(=O)n(C)c2cc(/C=C3/SC(=O)N(CC(=O)N4CCOCC4)C3=O)ccc21 | – | – | – | · | – | · | · | · | · | · | ·
Cc1nc2c(sc3nc4c(cc32)COC(C)(C)C4)c(=O)n1Cc1ccccc1 | – | – | – | 63.9 | – | – | – | – | – | – | –
CCN(CC)CCNc1nc2c(c(=O)[nH]c(=O)n2C)n1CC(O)COc1ccc(Cl)cc1Cl (configuration not stated) | – | – | – | – | – | · | · | · | · | · | ·
CN(c1cccc(NC(=O)c2ccc(C(C)(C)C)cc2)c1)S(C)(=O)=O | – | – | – | 72.8 | – | – | – | – | – | – | –

Screening results as filed in PubChem BioAssay.
